The whole screen tested about 69,000 compounds, of which about 8,600 (12%) showed an effect of 50% or more. What follows is part of a selection rich in strong results, with near analogues and random picks from the rest.

For the assay, the system named is Plasmodium berghei. The assay can be described thus: Screen against P. berghei liver stage (PbLuc), transformed with Luciferase, at 10uM. Particulars: tested at 10 uM. Type of assay: functional, HepG2.
As for `COc1ccc(C)cc1C(=O)N1CCCC(n2nc(C)nc2C)C1` (stereo unspecified), the INHIBITION is given as -9.37%.

Regarding `Cc1cccc(C(=O)N2CCN(S(C)(=O)=O)[C@@H](C)C2)c1Cl`, the INHIBITION worked out at 22.6%.

As for `CC(NC1CCSCC1)c1ccccc1-n1cccn1` (stereo unspecified), the INHIBITION is given as -4.12%.

For the molecule `CSCC[C@@H]1CN2CCC[C@H]2CN1Cc1coc2ccc(C)cc2c1=O`, the INHIBITION was 40.09%.

Regarding `Cc1ccc(N2CCC(NC(C)c3cccs3)CC2)nc1` (stereo unspecified), the INHIBITION was determined as 22.9%.

For `O=C(c1cccs1)N1CCC2(CC1)CN(c1cncnc1)C(=O)CO2`, the INHIBITION is 48.6%.

Consider `CC(=O)NCC(=O)N1CCn2cc(CN(C)Cc3ccco3)nc2C1`, for which the INHIBITION is given as 42.5%.

With `Cc1oncc1C(=O)N1CC[C@H]2[C@H](C[C@@H](CN(C)C)N2CC2CC2)C1`, the INHIBITION was determined as 33.5%.

With `CCOCCC1(CNC(=O)c2ccncc2)CCC1`, the INHIBITION is on record as -37.7%.

Consider `COc1ccc(-c2csc3c2c(N)nc(=O)n3CCN(C)C)cc1`, for which the INHIBITION came to 50.8%.

With `CN1CCC(c2cccc(Cc3ccc(F)cc3)n2)CC1`, the INHIBITION is 35.8%.

On to `Cc1n[nH]cc1CNCC1(c2ccc3c(c2)OCO3)CCOCC1`, for which the INHIBITION is -21.4%.

For the molecule `COCc1cccc(NCc2cccnc2)c1`, the INHIBITION worked out at 36.5%.

Regarding `CCN(C)C(=O)Nc1cc(F)c(OC)cc1F`, the INHIBITION was determined as 14.9%.

Consider `O=C(NC1COC2(CCN(CC3CCC3)CC2)C1)c1ccccn1` (stereo unspecified), for which the INHIBITION is -7.59%.

As for `Cc1[nH]ncc1C(=O)N(CC(C)C)CC(O)c1ccc(F)cc1` (stereo unspecified), the INHIBITION is reported as -12.1%.

For `CCn1cc(CN(C)S(=O)(=O)c2ccc(Cl)cc2)cn1`, the INHIBITION is given as -64.7%.

With `Cc1nccn1CC1CCN(C(=O)c2ccccc2)CC1`, the INHIBITION worked out at 67.4%.

Regarding `O=S1(=O)CCN(Cc2cccnc2)[C@H]2CCN(c3ncccn3)CC[C@H]21`, the INHIBITION turned out to be 46.8%.

Consider `O=C(Nc1cccc(CNCc2csc(Br)c2)c1)C1CC1`, for which the INHIBITION is listed as 70.7%.

With `COc1ccc(OC)c(CN2CCc3nc4ccsc4c(=O)n3CC2)c1`, the INHIBITION is 14.7%.

As to `CCn1nc2c(cc1=O)CN(Cc1nc(-c3ccco3)no1)CC2`, the INHIBITION is recorded as 35.9%.

For `COC(=O)CN(C(=O)c1ccc(-n2ccnc2)cc1)C1CC1`, the INHIBITION is listed as 6.23%.

Consider `CN1CCc2ncc(CNC(=O)c3cccn3C)n2CC1`, for which the INHIBITION was 20.9%.

`CNC(=O)[C@@H]1C[C@@H](NC(=O)Cc2cccs2)CN1C1CCOCC1`: the INHIBITION was 23.5%.

For `Clc1cc(N2CCC(N3CCCC3)CC2)nc2[nH]ccc12`, the INHIBITION was found to be 51.5%.

Regarding `CC(C)N1CCOC(CC(=O)N2CCCN(Cc3ccncc3)CC2)C1` (stereo unspecified), the INHIBITION is 58.5%.

On to `Cc1ccc2cccc(Oc3nc(C)c(C(=O)O)s3)c2n1`, for which the INHIBITION is on record as 12.7%.

With `CN1CCC(c2cccc(Cc3ccccc3)n2)CC1`, the INHIBITION stood at 82.7%.

With `CC(=O)NCC(=O)N1CCN(CC2CC2)c2ncccc2C1`, the INHIBITION is 27.9%.

In the case of `Fc1ccccc1CN1CCCC(NC2CCOCC2)C1` (stereo unspecified), the INHIBITION is 49.4%.
